Out of some 290,000 compounds screened, about 3,000 (1%) were called active. Cut-off read from the data, not from the text of the source: active = inhibition mostly above about 36% (no sharp cut-off); inactive = mostly below about 34%. The full list was thinned out, with actives kept by preference.
assay: inhibition of NOD1-driven NF-kB reporter – cell-based, luminescence, uHTS, primary screen (AID 1578); conditions: NOD1-driven NF-kB luciferase reporter cells, at 4 µM, active compounds read high;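 note: HEK-293T reporter cells stimulated with the NOD1 agonist gamma-tri-DAP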

inhibition, active:
CN=c1scc(-c2cccs2)n1/N=C/c1ccccc1O 107%
CCOc1ccc(CCNC(=O)c2cc3sccc3n2CC)cc1OCC 49.7%
c1ccc(CCNc2ncnc3ccccc23)cc1 71.7%
O=C(O)c1c2c(nc3ccccc13)/C(=C/c1ccc(O)cc1)CC2 63.5%
CCN(CC)CCNc1cc(C)nc2c1C(=O)C(=O)C=C2N1CCCCC1 101%
COC(=O)C1CC23C=CCN4CCC5(c6ccccc6NC15C2C)C43 (stereo not drawn) 46.8%
CC(C)NC(=O)c1ccc(COc2ccc(C(C)(C)C)cc2)o1 29.6%
COCc1cc(S(=O)c2ccc(Cl)cc2)nc(C)n1 (stereo not drawn) 84.6%
O=C(Oc1c(Cl)cc(Cl)c2cccnc12)c1cccc([N+](=O)[O-])c1 105%
CN(c1ccc(C(=O)NCCC2=CCCCC2)cc1)S(C)(=O)=O 68.1%
COc1cccc(/C=N/NC(=O)CSc2cccc3cccnc23)c1 33.4%
COc1ccc(C(=O)Nn2c(SCC(=O)NC3CCCCC3)nc3ccccc3c2=O)cc1 88%
Brc1ccc(N/N=C(/N=Nc2nn[nH]n2)c2ccccc2)cc1 63.8%
COc1ccc(CS(=O)(=O)/C(Cl)=C(/Cl)C(=O)Nc2ccc(OC)nc2)cc1 78.4%

inhibition, inactive:
C[n+]1c(/C=C/c2ccc(O)cc2)ccc2ccccc21 -15.4%
Cc1sc2nc(NCCO)[nH]c(=O)c2c1C -16%
CC(C)(C)C(=O)NC(NC(=S)Nc1sc2c(c1C#N)CCCC2)C(Cl)(Cl)Cl (stereo not drawn) 46.4%
O=c1c2ccccc2cnn1Cc1ccc(Br)cc1F -29.7%
COc1ccc2c(CSc3nnc(-c4cccnc4)n3-c3ccccc3F)cc(=O)oc2c1 -12.1%
Cc1cccc2c(C(=O)O)c3c(nc12)CCCCC3 -22.2%
Fc1ccc(CSc2nnc3ccccn23)c(Cl)c1 -35.7%
C=C1CCC[C@]2(C)C[C@H]3OC(=O)C(CN4CCOCC4)[C@H]3C[C@@H]12 (stereo partly drawn) 2.5%
O=C(Nc1ccccc1)c1cnc2ccccc2n1 -56.8%
COc1cc(/C=C(\C#N)C(=O)Nc2ccccc2)ccc1OCCN1CCOCC1 -28.7%
CCOC(=O)c1c(CN2CCOCC2)n(-c2ccccc2)c2cc(Br)c(OC)cc12 30.8%
CC(C)(C)n1ncc(Oc2ccccc2[N+](=O)[O-])c(Cl)c1=O 12.6%
COC(=O)C(Cc1c[nH]c2ccccc12)NC(=O)CNC(C)=O (stereo not drawn) 6.8%
CCc1cccc(N(C(=O)c2csnn2)C(C(=O)NC2CCCC2)c2cccnc2)c1 (stereo not drawn) -10.2%
Fc1ccc(NC(=S)Nc2cccnc2)c(F)c1F -19.1%
O=C(O)CSCC(=O)N1CCN(S(=O)(=O)c2ccccc2)CC1 -20.2%
c1ccc(-c2noc(-c3ccno3)n2)nc1 -2.2%
Cc1cc(C)cc(NC(=O)c2ccc(CN3CCc4ccccc4C3)cc2)c1 39.1%
CC(=O)c1ccccc1NC(=O)COC(=O)/C(=C/c1ccccc1)n1nnnc1C -8%
CSc1ccc(/C=N/NC(=O)CNc2ccc3ccccc3c2)cc1 -16.8%
CCn1c(C)nc2cc(C(=O)NNC(=O)Nc3cccc(Cl)c3)ccc21 -5.3%
CC(C)c1cc(C(=O)N/N=C/c2c[nH]c3ccccc23)n[nH]1 -15.2%
OCCN1CCN(c2nc(-c3ccccc3)c3cc(Br)ccc3n2)CC1 -12.3%
COc1cccc(NC(=O)c2ccccc2N2C(=O)C3C4C=CC(C5CC45)C3C2=O)c1 (stereo not drawn) -54.1%
Cc1ccc(NC(=O)CN(C)C(=O)/C=C/c2cccc(F)c2)cc1 -1.6%
Cc1cc(Cl)ccc1NC(=O)CCCN1C(=O)CCC1=O 1.3%
Cc1nc(N)ncc1-c1ccc2c(c1)OCO2 2.9%
CCC(=O)Nc1c2c(nn1-c1ccccc1)CSC2 -26%
COc1ccc(Nc2ncc(C(=O)N3CCN(c4ccccc4OC)CC3)c3ccccc23)cc1 52.5%
Cc1cccc(N2CCN(Cc3nc(-c4ccccc4Cl)oc3C)CC2)n1 -11.6%
Cc1oc(-c2cccc(F)c2)nc1CN1CCCCC1CCn1cccn1 (stereo not drawn) -32%
CCOC(=O)c1c(C)[nH]c(C)c1C(=O)CSc1nc2ccccc2c(=O)n1-c1ccc(C)cc1 -25.1%
C(=N\n1cnnc1)/c1cccc2ccccc12 7.2%
c1ccc(Nc2nc(-c3cccs3)cs2)nc1 -50.9%
CCCn1c(N)c(Sc2ccccc2)c(=O)n(CCC)c1=O 17.2%
CCOC(=O)Cc1ccc(NC(=O)c2ccc([N+](=O)[O-])cc2)cc1 -35.6%
C=CCn1c(C)csc1=Nc1ccc(C(=O)O)cc1 -39.1%
O=C(O)c1ccc(N2CCCCS2(=O)=O)cc1 -12.1%
O=C(c1ccc2c(Cl)c3c(nc2c1)CCCC3)N1CCC(N2CCCCC2)CC1 -13.1%
O=C(c1ccco1)N(Cc1ccccc1)c1cccc([N+](=O)[O-])c1 24%
COc1ccc(Cc2nnc(NC(=O)C(C)(C)C)s2)cc1 -7.8%
N#C/C(=C\N1CCN(Cc2ccc3c(c2)OCO3)CC1)c1nc2ccccc2s1 24.5%
c1ccc2nc(-c3ccc(N4CCOCC4)cc3)ccc2c1 11%
Cc1ccc(CSc2nc3ccsc3c(=O)n2Cc2ccccn2)cc1 -0.8%
COc1cc(OC)cc(C(=O)Nc2ccc(S(=O)(=O)N3CCOCC3)cc2)c1 -9.3%
COc1ccc(F)cc1S(=O)(=O)NCCN1CCOCC1 15.5%
Cn1ccs/c1=N\C(=O)Nc1cccc(C(F)(F)F)c1 -21.9%
CC(C)Cc1nc2sc3c(NCc4ccco4)ncnc3c2c2c1COC(C)(C)C2 -25.1%
CCOC(=O)C(=CNc1cc(C(F)(F)F)ccc1N1CCOCC1)C(=O)OCC 4%
O=C(O)c1ccc(/C=C(\c2nc3ccccc3[nH]2)c2nc3ccccc3s2)cc1 4.6%
CC(C(=O)OCC(=O)c1cccc([N+](=O)[O-])c1)N1C(=O)C2C3CCC(C3)C2C1=O (stereo not drawn) -8.4%
O=C1CCc2cc(S(=O)(=O)N3CCC(C(=O)NCc4ccccn4)CC3)ccc2N1 -15.8%
CCN1CCN(CC(=O)Nc2ccc(C)cc2C)C(=O)C1=O 29.5%
CC(C)(C)NC(=O)COC(=O)c1ccccc1NC(=O)c1ccco1 -42.8%
Cc1cccc(Cc2cnc(NC(=O)c3ccc(C)o3)s2)c1 -34.8%
Cc1cccc(NC(=S)Nc2ccccn2)c1 -0.2%
O=C1CSC(c2ccccc2F)N1CCN1CCCCC1 (stereo not drawn) -19%
O=C(NCc1ccc(F)cc1)C(=O)Nc1nc(C23CC4CC(CC(C4)C2)C3)cs1 46.9%
COc1ccc(CNC(=O)CN(Cc2ccc(F)cc2)C(=O)c2csnn2)cc1 -24.5%
Cc1ccc2cc(CCNC(=O)c3cccc([N+](=O)[O-])c3)c(=O)[nH]c2c1 26.4%
CC(=O)C(C)Sc1nnc(-c2ccccc2F)n1C1CC1 (stereo not drawn) -26.2%
CN(CCc1ccccn1)C1CCCN(S(=O)(=O)c2ccccc2)C1 (stereo not drawn) -25.2%
COc1ccc(C(=O)NCS(=O)(=O)c2ccc(C)cc2)cc1 7.7%
C=CCNC(=O)[C@@H]1CSC2c3ccc(OC)c(OC)c3C(=O)N21 (stereo partly drawn) -8.1%
CCOP(=O)(OCC)C(NC(C)=O)C(=O)c1ccccc1 (stereo not drawn) -30.2%
Nc1ccc(Br)cc1C(NCC(=O)O)c1ccccc1 (stereo not drawn) -19%
COc1ccc(-c2cnc(N)nc2-c2ccc(OCc3ccccc3)cc2O)cc1 -0.9%
COc1ccc(C2C(C(N)=O)=C(C)Nc3ncnn32)cc1 (stereo not drawn) -4.5%
CC1(C)CC(N2CCCCC2)=CC(=[N+]2CCCCC2)C1 36.9%
O=c1c2cc(NC(=S)N3CCCCC3)ccc2nc2n1CCCCC2 -32.7%
Cc1nn(-c2ccccc2)c(=S)n1-c1ccccc1 -7%
Nc1nc(=S)[nH]c2c1C1(CCCC1)Cc1ccccc1-2 14.3%
COC(=O)c1ccccc1NC(=O)Cn1cnc2cc(C)c(C)cc21 -3.9%
O=[N+]([O-])c1ccc(/C=C/c2ccc3ccccc3n2)cc1 -12.9%
Cc1ccccc1CC(=O)N1CCCC(CCC(=O)N2CCN(c3ccccn3)CC2)C1 (stereo not drawn) -12.6%
CCOC(=O)c1ccc(-n2c(C)ccc2C)cc1 -10.6%
c1ccc(CCn2cnc3ccccc32)cc1 -43.2%
COc1ccc(OC(=O)N2CCOCC2)cc1 -16.5%
Cc1cc(Br)c(NC(=O)CCl)c(Br)c1 42.9%
CC(C)NC(=O)CN1C(=O)C(=O)c2ccccc21 15.8%
Cc1ccc(C(=O)N(CC#N)CC#N)cc1C -16.5%
CCOC(=O)Cc1c(C)nc2c(-c3ccccc3)c[nH]n2c1=O -6.6%
COC(=O)C1C(=O)c2c(n[nH]c2C)CC1(C)C (stereo not drawn) -14.2%
Cc1ccc2cccc(OCc3ccccc3)c2n1 -0.7%

Source: PubChem BioAssay AID1578 (Sanford-Burnham Center for Chemical Genomics, 2009)
